From PubChem
The full list was thinned out, with hits kept by preference.
Pf Dd2 inh = Plasmodium falciparum Dd2 growth inhibition | P. falciparum Dd2 growth, SYBR Green, 72 h | AID 1347417 | actives 4.3% (n = 120,000) | Potency, µM (series often up to 28.9 µM), hits mostly inhibitors; active = well fitted inhibition curve with a large enough effect; note: nearly all actives have a fitted effect of over 65% in size
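Readout: SYBR Green fluorescence, 485 nm excitation, 535 nm emission, after ~16 h lysis at 37C. Before that, Dd2-infected red cells (2.5% hematocrit) grew 72 h with compound, 29 uM top final concentration.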
Of the large screens only hits and unclear results are named; the others gave an inactive call.

COc1ccc(-c2cn3c(n2)sc2cc(C(=O)NC4CCCCCC4)ccc23)cc1	none
COc1ccccc1Cn1cnc2cccnc21	none
Cc1[nH]nc2c1C(c1ccccc1F)C(C#N)=C(N)O2 (stereo not drawn)	none
CCn1ncc(N2CCCC(CC(=O)NCCc3ccccc3)C2)cc1=O (stereo not drawn)	none
CC(C)N1C(=O)C2(CCCC2)C1C(=O)NCc1nc2ccccc2n1C (stereo not drawn)	none
CC(C)NC(=O)N[C@H]1CCN2C(=O)c3ccccc3NC(=O)[C@@H]2C1	none
COc1ccccc1NC(=O)c1c(NC(=O)Cc2ccccc2)sc2c1CCC(C(C)(C)C)C2 (stereo not drawn)	none
CCc1nc(-c2c3n(c(=O)n(Cc4cccc(C(F)(F)F)c4)c2=O)CCCC3)no1	none
Cc1nc(C)c(C(=O)N2CC[C@H](CO)[C@H](NC(=O)C3CC3)C2)s1	none
Cn1ccnc1CN1C(=O)CO[C@H](c2ccc(NC(=O)CC(C)(C)C)cc2)[C@H]1CO	none
COc1ccc(CC(=O)Nc2ccc3ncnc(N4CCCC4)c3c2)c(Cl)c1	none
Cc1ccc(-n2ncc(C(=O)NCc3cccs3)c2C2CCN(C(=O)OC(C)(C)C)CC2)cc1	none
Cc1ccccc1NC(=O)N(C)CC1CCOC1 (stereo not drawn)	none
O=C(Nc1ccc2[nH]ccc2c1)c1ccc(-c2ncc3cnc(C4=CCOCC4)cn23)cc1	Pf Dd2 inh 1.58µM
Cc1ccccc1-n1ncc(C(C)NC(=O)c2cn[nH]c2-n2cnnn2)c1C (stereo not drawn)	none
C[S+](=O)([O-])N1CCC(Cn2ccc3c(N4CCOCC4)nc(-c4cncnc4)cc32)CC1	none
CCN1C(=O)C2CC3(CCN(C(=O)c4cccs4)CC3)CN2C1=O (stereo not drawn)	none
O=C(Cc1cccc(Cl)c1)N1CCC(Oc2ncccc2C(=O)N2CCCCC2)C1 (stereo not drawn)	Pf Dd2 inh 7.94µM
Cc1cnc(CC2CCN(C(=O)Nc3ccccc3F)C2)n1C(C)C (stereo not drawn)	none
CC(C)S(=O)(=O)N1CC[C@H]2C(=O)NCCCCCCN(Cc3ccncc3)[C@@H]2C1	none
Cc1ccc(NC(=O)c2cnc(N3CCCCC3)c3ccccc23)cc1Cl	none
COc1ccc(NC(=O)N2CC(N(C3CCOCC3)S(C)(=O)=O)C2)c(C)c1	none
CNC(=O)c1nc2sccn2c1Br	none
Cc1cc(C(=O)N2c3ccccc3CC2c2nnc(C(C)C)o2)nn1C (stereo not drawn)	none
COC(=O)c1nc2n(n1)C(c1cc(OC)ccc1OC)C=C(c1ccc(Br)cc1)N2 (stereo not drawn)	none
Cc1ccc(C(=O)N2C[C@@H](CO)[C@H](c3ccncc3)C2)nc1	none
O=C(Cn1ncc(N2CCNCC2)cc1=O)NCCc1ccc(F)cc1	none
CCOc1ccc(CCNC(=O)CCc2c(C)nc3c(c(C)nn3-c3ccc(C)c(C)c3)c2C)cc1	none
CCC1(N2CCN(S(=O)(=O)c3cc(F)ccc3C)CC2)CCN(S(C)(=O)=O)C1 (stereo not drawn)	none
CCCN(CC1CCOC1)S(=O)(=O)c1cc(F)ccc1F (stereo not drawn)	none
CS(=O)(=O)N1C[C@H]2CCN(C(=O)c3ncccc3F)C[C@H]21	none
O=C1[C@H]2CN(Cc3cccs3)C[C@H]2C(=O)N1Cc1ccc2c(c1)OCO2	none
Cc1ccc(CNC(=O)N2CCC(N3C(=O)C4(CCCCC4)C3c3ccncc3)CC2)cc1 (stereo not drawn)	Pf Dd2 inh 11µM
COc1ccccc1-c1ccc(CN2CCN(c3ccc(Cl)nn3)C(=O)C2)cc1	none
COCCOc1ccc2c(n1)CCN(C(=O)C1(c3ccc(OC)cc3)CC1)C2	Pf Dd2 inh 7.08µM
COCCN(CCOC)S(=O)(=O)c1ccc(C(=O)Nc2sc3c(c2C(=O)OC)CCN(C)C3)cc1	Pf Dd2 inh 11µM
COc1ccc(-n2ncc(C(=O)N3CCN(C(=O)c4ccco4)CC3)c2C2CCN(C(=O)OC(C)(C)C)CC2)cc1	none
Cc1cccc(CN2CCN(Cc3nc(-c4ccco4)oc3C)C(C)C2=O)c1 (stereo not drawn)	Pf Dd2 inh 12.6µM
CCc1noc(-c2cn(C3CCCN(C(=O)c4ccc(F)c(F)c4)C3)nn2)n1 (stereo not drawn)	none
COc1cccc(NC(=O)Nc2cc(-c3cn4cccnc4n3)ccc2OC)c1	none
Cc1noc([C@@H]2CN(C(=O)Cn3c(=O)oc4ccccc43)C[C@H]2C(N)=O)n1	none
Cc1nc(N(C)C)ncc1C(=O)N[C@@H]1CCNC[C@H]1O	none
COc1cc(-c2nc3nc[nH]n3c2Nc2ccc(C(C)C)cc2)ccc1O	none
CCCc1noc(-c2cn(C3CCN(C(=O)c4sccc4C)CC3)nn2)n1	none
COc1cccc(Nc2sc(C(=O)c3ccc(Cl)cc3)c(N)c2C(=O)NCCc2ccc(OC)c(OC)c2)c1	none
CCCc1cc(N2CCC(NCCOC(C)C)CC2)nc(C)n1	none
COc1cccc(-c2ccccc2NC(=O)C2CCN(C/C(C)=C/c3ccccc3)CC2)c1	Pf Dd2 inh 8.91µM
COCCn1ncc(N2CCC(NC(=O)C3CCOC3)CC2)cc1=O (stereo not drawn)	none
COc1ccc(NC(=O)[C@@H]2C[C@H](c3ccc(F)cc3)N([S+](=O)([O-])C3CC3)C2)cc1OC	none
CCc1noc(-c2cn(C3CCN(C(=O)C(C)c4ccccc4)CC3)nn2)n1 (stereo not drawn)	none
Cc1ccc(NC(=O)C2CCCN2S(=O)(=O)c2cccc3nsnc23)c(C)c1 (stereo not drawn)	none
CCOC(=O)c1c(C)[nH]c(C)c1S(=O)(=O)N(C)CC(=O)N1CCN(c2ccc(Cl)cc2)CC1	none
Fc1ccc(NCc2ccccc2-c2nnc(-c3ccccc3Cl)o2)cc1	Pf Dd2 inh 12.6µM
O=C1Nc2ccccc2CC12CCN(Cc1ccccc1)CC2	Pf Dd2 inh 3.5µM
Cc1nn2c(c1-c1cccnc1N1CCOCC1)N(CCC(C)C)CCC2	none
COc1cccc2c1OCCCN(Cc1nnc(-c3ccccc3)o1)C2	none
CC(=O)Nc1ccc(CN2CCCC23Cc2ccccc2CNC3=O)cc1 (stereo not drawn)	none
Cc1ccc(C)c(Cn2c(=O)n(Cc3ccc4c(c3)OCO4)c(=O)c3oc4ccccc4c32)c1	none
Cc1ncccc1C(=O)N1CCC(N2CC3CC(C2)[C@H]2CCCC(=O)N2C3)CC1 (stereo partly drawn)	none
Cc1nc2c(c(-c3ccc(O)cc3)n1)CN(Cc1cncs1)CCC2	none
CC(C)(C)C(=O)N1CCCC(c2nn(-c3ccccc3)c(=O)[nH]2)C1 (stereo not drawn)	none
CCOC(=O)c1[nH]c(C)c(CCC(=O)N2CCN(c3cc(C)ccc3C)CC2)c1C	Pf Dd2 inh 0.631µM
CCC(C(=O)Nc1ccc(C(C)=O)cc1)n1cnc2nc3c(cc2c1=O)CCCC3 (stereo not drawn)	Pf Dd2 inh 10µM
O=C(NC1CCN(c2cc(-c3cccs3)[nH]n2)C1)c1ccccc1Cl (stereo not drawn)	none
CC(C)NC(=O)N1CCCCCNC(=O)CC1c1ccccc1 (stereo not drawn)	none
COc1ccc(CN2CCNc3cnc(Nc4cccnc4)cc3C2)cc1O	none
COC(=O)[C@H](Cc1ccc(OC)cc1)NC(=O)[C@H]1CN(C(=O)c2ccc(N(C)C)cc2)CCN1C(=O)C1CCCCC1	Pf Dd2 inh 0.4µM
Cn1c(=O)c2c(-c3ccccc3Cl)n(-c3cc(Cl)ccc3O)cc2n(C)c1=O	Pf Dd2 inh 7.94µM
O=C(NCc1ccco1)C1COC2(CCN(C(=O)c3cccs3)CC2)N1C(=O)c1ccccc1 (stereo not drawn)	none
CCc1ccc(NC(=O)C2CCCN(S(=O)(=O)c3ccc(F)cc3)C2)cc1 (stereo not drawn)	none
O=C(NCCc1ccccn1)c1ccc(OC2CCNCC2)nc1	none
